These results are taken from PubChem BioAssay (EPA / NIEHS).

Records with an inconclusive call do not appear. Activity calls are given as the source filed them. The calls were made as follows, unless noted: active = hit-call score of the fitted dose curve at least 0.9, where 1 is the maximum; inactive = score below 0.9.

Assay [1] in a line: ATG_PBREM_CIS: Attagene CIS-FACTORIAL HepG2 Assay for human Phenobarbital-responsive Enhancer Module (PBREM) (AID 2282955). Conditions: HepG2 PBREM cis-reporter, Attagene multiplexed transcription; actives raise or lower the signal. A digest of the protocol:
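Readout: reporter mRNA, fluorescent RT-PCR fragments separated by capillary electrophoresis. System: HepG2 transiently transfected with cis-regulated reporter units. Exposure: 24 h. Analysis: bidirectional, DMSO baseline.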

The nature of assay [2]: ATG_PXRE_CIS: Attagene CIS-FACTORIAL HepG2 Assay for human Pregnane X Receptor Element (PXRE) (AID 2282957). The following applies: HepG2 Attagene CIS-FACTORIAL PXRE reporter, mRNA; actives raise or lower the signal. A digest of the protocol:
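Transfect HepG2 with MRTUs (cis promoter elements); dose chemical, incubate 24 h; isolate RNA, RT with oligo(dT), PCR, 6-FAM label, HpaI cut, CE. Gain/loss fit vs DMSO.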

Assay [3] in a line: ATG_PPRE_CIS: Attagene CIS-FACTORIAL HepG2 Assay for human Peroxisome Proliferator-activated Response Element (PPRE) (AID 2282958). Conditions: HepG2 PPRE cis-element reporter, Attagene transcription factor profiling; actives raise or lower the signal. An outline of the steps: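 After human HepG2 hepatoma cells were transiently transfected with cis-promoter reporter constructs, they were exposed to test chemicals for 24 hours. Reporter RNA was then reverse-transcribed, PCR-amplified, FAM-labeled, HpaI-digested and quantified by capillary electrophoresis.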

A short description of assay [4]: ATG_RORE_CIS: Attagene CIS-FACTORIAL HepG2 Assay for human RAR-related Orphan Receptor Element (RORE) (AID 2282959). Conditions: HepG2 Attagene cis-factorial RORE reporter, mRNA; actives raise or lower the signal. A digest of the protocol:
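Measured here: transcript induction of a cis-regulated reporter in HepG2 cells transiently transfected via FuGene 6. After 24 h, RNA was processed by RT-PCR and fluorescent capillary electrophoresis; DMSO defined baseline activity.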

Assay [5] can be described thus: ATG_Sox_CIS: Attagene CIS-FACTORIAL HepG2 Assay for human SRY-box transcription factor (SOX) (AID 2282960). Conditions: HepG2 Attagene cis-factorial SOX reporter, mRNA; actives raise or lower the signal. An outline of the steps: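 Using transiently transfected HepG2 cells, reporter transcription driven by cis elements was assessed 24 h after dosing. Signal was fluorescence of capillary-separated RT-PCR products, with DMSO defining baseline activity.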

Assay [6] concerns the target Transcription factor Sp1 (Homo sapiens) (UniProt P08047). In words: ATG_Sp1_CIS: Attagene CIS-FACTORIAL HepG2 Assay for human Specificity Protein 1 (Sp1) (AID 2282961). Conditions: HepG2 Sp1 cis-reporter transcription, actives raise or lower the signal. An outline of the steps:
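After transient transfection of HepG2 cells with cis-promoter reporter units and 24 h chemical treatment, reporter transcripts were quantified by RT-PCR and capillary electrophoresis fluorescence. Gain- and loss-of-signal fitted against DMSO.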

Assay [7] is described as follows: ATG_SREBP_CIS: Attagene CIS-FACTORIAL HepG2 Assay for human Sterol Regulatory Element Binding (SREBP) (AID 2282962). Conditions: HepG2 Attagene cis-factorial SREBP reporter, mRNA; actives raise or lower the signal. A digest of the protocol:
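mRNA induction of transfected cis-promoter reporters in HepG2 cells, 24 h post-dose. Detection: RT-PCR with 6-FAM-labelled products, HpaI digest, capillary electrophoresis. DMSO served as negative control and baseline.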

Assay [8] deals with Signal transducer and activator of transcription 3 (Homo sapiens) (UniProt P40763). Briefly: ATG_STAT3_CIS: Attagene CIS-FACTORIAL HepG2 Assay for human Signal Transducer and Activator of Transcription 3 (STAT3) (AID 2282963). Conditions: HepG2, Attagene cis-factorial STAT3 reporter transcription; actives raise or lower the signal. A digest of the protocol:
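Endogenous STAT3-responsive cis-element activity was read in transiently transfected HepG2 cells after 24 h treatment. Reporter transcripts were quantified via RT-PCR and capillary electrophoresis, with DMSO as negative control and bidirectional curve fitting.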

A short description of assay [9]: ATG_TCF_b_cat_CIS: Attagene CIS-FACTORIAL HepG2 Assay for human T-Cell-Factor with beta-catenin (TCF/b-cat) (AID 2282965). The following applies: HepG2 TCF/beta-catenin cis-reporter transcription, actives raise or lower the signal. An outline of the steps:
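Endogenous TCF/LEF activity read as reporter transcript level via RT-PCR and capillary electrophoresis fluorescence in transfected HepG2, 24 h exposure; gain or loss of signal fitted against DMSO controls.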

Assay [10] can be described thus: ATG_TAL_CIS: Attagene CIS-FACTORIAL HepG2 Assay for human TAL Basal Promoter (AID 2282966).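 Also: background control endpoint measuring basal TAL promoter reporter mRNA not a specific factor.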 Conditions: HepG2 Attagene cis-factorial TAL promoter reporter; actives raise or lower the signal. A digest of the protocol: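 Fluorescence of labelled reporter cDNA fragments, resolved by capillary electrophoresis, gave the readout. Human HepG2 liver cells carried transiently transfected cis-element reporter units and were treated for 24 hours; activity was fitted bidirectionally against DMSO.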

A short description of assay [11]: ATG_TGFb_CIS: Attagene CIS-FACTORIAL HepG2 Assay for human Transforming Growth Factor (TGF) (AID 2282967). The following applies: HepG2 Attagene CIS TGFb reporter, mRNA transcription; actives raise or lower the signal. A digest of the protocol: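 Cells were dosed for 24 hours, after which total RNA was reverse-transcribed and reporter sequences amplified, labeled and sized by capillary electrophoresis. Activity was fitted in both directions against DMSO.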

The nature of assay [12]: ATG_VDRE_CIS: Attagene CIS-FACTORIAL HepG2 Assay for human Vitamin D Receptor Element (VDRE) (AID 2282968). The following applies: HepG2 VDRE cis-reporter transcription, actives raise or lower the signal. An outline of the steps:
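Reporter mRNA induction, quantified by capillary electrophoresis of fluorescently labelled RT-PCR products, was read 24 h after dosing HepG2 cells carrying transiently transfected cis-regulated reporter units; gain or loss relative to DMSO.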

Assay [13] deals with Estrogen receptor (Homo sapiens) (UniProt P03372). Briefly: ATG_ERa_TRANS: Attagene TRANS-FACTORIAL HepG2 Assay for human Estrogen Receptor alpha (ERa) (AID 2282970; active = hit-call score of the fitted dose curve at least 0.9, where 1 is the maximum). Conditions: HepG2 Attagene TRANS ERa GAL4 reporter, mRNA. A digest of the protocol:
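Human liver HepG2, transient transfection of multiple GAL4-UAS reporter units; TRANS format (exogenous NR-Gal4 chimera). 24 h dosing. Readout: reporter mRNA, RT-PCR, 6-FAM primer extension, HpaI digest, capillary electrophoresis. Positive direction vs DMSO.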

Assay [14] has as its target Steroid hormone receptor ERR1 (Homo sapiens) (UniProt P11474). In words: ATG_ERRa_TRANS: Attagene TRANS-FACTORIAL HepG2 Assay for human Estrogen-Related Receptor alpha (ERRa) (AID 2282971; active = hit-call score of the fitted dose curve at least 0.9, where 1 is the maximum). Conditions: HepG2 Attagene TRANS reporter, ERRa transactivation. A digest of the protocol:
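Reporter transcript induction was quantified by RT-PCR and capillary electrophoresis of FAM-labelled, HpaI-cut products after 24 h treatment of HepG2 cells carrying transiently transfected GAL4-UAS reporter units and an exogenous ERRa-Gal4 fusion; activity scored as increase over DMSO.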

The target of assay [15] is X-box-binding protein 1 (Homo sapiens) (UniProt P17861). In words: ATG_Xbp1_CIS: Attagene CIS-FACTORIAL HepG2 Assay for human X-box Binding Protein 1 (XBP1) (AID 2282972). Conditions: HepG2 XBP1 cis-element reporter, Attagene multiplex; actives raise or lower the signal. An outline of the steps:
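Fluorescence-labelled cDNA fragments from reporter transcripts, separated by capillary electrophoresis, give the signal. Source: HepG2 cells transfected with promoter-driven reporter units, harvested 24 h post-dose. DMSO served as reference for bidirectional curve fitting.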

A short description of assay [16]: ATG_GAL4_TRANS: Attagene TRANS-FACTORIAL HepG2 Assay for GAL4 (Internal Marker) (AID 2282976; active = hit-call score of the fitted dose curve at least 0.9, where 1 is the maximum). The following applies: HepG2 Attagene TRANS GAL4 internal marker reporter. An outline of the steps:
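First, HepG2 cells were transfected with reporter units under GAL4-UAS control. Next, they were treated with chemical for 24 h. Finally, RNA was reverse-transcribed, PCR-amplified, FAM-labelled and resolved by capillary electrophoresis, with induction scored against DMSO.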

In assay [17] the target is Paired box protein Pax-6 (Homo sapiens) (UniProt P26367). In words: ATG_Pax6_CIS: Attagene CIS-FACTORIAL HepG2 Assay for human Paired Box 6 (PAX6) (AID 2282956). The following applies: HepG2 CIS-FACTORIAL PAX6 reporter transcription, RNA readout; actives raise or lower the signal. An outline of the steps: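 Multiplexed cis-reporter HepG2 system; 24 h treatment; reporter mRNA read by RT-PCR/CE fluorescence; bidirectional fit vs DMSO.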

Assay [18] can be described thus: ATG_TA_CIS: Attagene CIS-FACTORIAL HepG2 Assay for human TA Basal Promoter (AID 2282964). The following applies: HepG2 Attagene CIS-factorial TA basal promoter reporter; actives raise or lower the signal. An outline of the steps:
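Steps: transfect HepG2 with MRTUs; dose 24 h; isolate RNA, DNase-treat, reverse-transcribe; PCR and FAM-label reporter cDNA; digest with HpaI 2h at 37 C; run capillary electrophoresis. Activity fitted both directions against DMSO.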

For assay [19], the target named is Nuclear receptor subfamily 1 group I member 3 (Homo sapiens) (UniProt Q14994). Briefly: ATG_CAR_TRANS: Attagene TRANS-FACTORIAL HepG2 Assay for human Constitutive Androstane Receptor (CAR) (AID 2282969; active = hit-call score of the fitted dose curve at least 0.9, where 1 is the maximum;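 also: activators raise reporter mRNA above DMSO so AC50 marks induction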). The following applies: HepG2 Attagene TRANS-FACTORIAL CAR reporter. A digest of the protocol: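 Readout is reporter mRNA induction, quantified by fluorescent primer extension and capillary electrophoresis after RT-PCR. Cells were HepG2 transiently carrying chimeric NR-Gal4 constructs with GAL4-UAS reporters, treated for 24 h; activity scored upward from DMSO.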

Assay [20] is described as follows: ATG_M_19_TRANS: Attagene TRANS-FACTORIAL HepG2 Assay for M19 Transcription Factor (Internal Marker) (AID 2282974; active = hit-call score of the fitted dose curve at least 0.9, where 1 is the maximum). Conditions: HepG2 Attagene TRANS-FACTORIAL M19 internal marker reporter. A digest of the protocol:
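Gain-of-signal in reporter mRNA, relative to DMSO, was scored from capillary electrophoresis fluorescence. HepG2 cells carried transiently transfected multiple reporter transcription units and were incubated with test chemicals for 24 h.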

Steroid hormone receptor ERR1 (Homo sapiens), sequence (P11474 whole entry, looked up, the tested form may be a part): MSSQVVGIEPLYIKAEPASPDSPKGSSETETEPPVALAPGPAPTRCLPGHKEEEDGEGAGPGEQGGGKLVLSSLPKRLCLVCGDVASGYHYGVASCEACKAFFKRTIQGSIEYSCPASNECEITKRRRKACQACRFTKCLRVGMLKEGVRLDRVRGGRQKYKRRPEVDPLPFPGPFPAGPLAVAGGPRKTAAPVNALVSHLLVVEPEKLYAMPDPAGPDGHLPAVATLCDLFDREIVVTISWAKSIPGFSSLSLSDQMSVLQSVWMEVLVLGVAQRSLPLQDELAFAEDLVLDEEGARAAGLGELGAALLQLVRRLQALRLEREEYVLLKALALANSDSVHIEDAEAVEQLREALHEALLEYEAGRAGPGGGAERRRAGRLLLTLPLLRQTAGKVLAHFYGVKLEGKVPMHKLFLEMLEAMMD
Transcription factor Sp1 (Homo sapiens), sequence (P08047 whole entry, looked up): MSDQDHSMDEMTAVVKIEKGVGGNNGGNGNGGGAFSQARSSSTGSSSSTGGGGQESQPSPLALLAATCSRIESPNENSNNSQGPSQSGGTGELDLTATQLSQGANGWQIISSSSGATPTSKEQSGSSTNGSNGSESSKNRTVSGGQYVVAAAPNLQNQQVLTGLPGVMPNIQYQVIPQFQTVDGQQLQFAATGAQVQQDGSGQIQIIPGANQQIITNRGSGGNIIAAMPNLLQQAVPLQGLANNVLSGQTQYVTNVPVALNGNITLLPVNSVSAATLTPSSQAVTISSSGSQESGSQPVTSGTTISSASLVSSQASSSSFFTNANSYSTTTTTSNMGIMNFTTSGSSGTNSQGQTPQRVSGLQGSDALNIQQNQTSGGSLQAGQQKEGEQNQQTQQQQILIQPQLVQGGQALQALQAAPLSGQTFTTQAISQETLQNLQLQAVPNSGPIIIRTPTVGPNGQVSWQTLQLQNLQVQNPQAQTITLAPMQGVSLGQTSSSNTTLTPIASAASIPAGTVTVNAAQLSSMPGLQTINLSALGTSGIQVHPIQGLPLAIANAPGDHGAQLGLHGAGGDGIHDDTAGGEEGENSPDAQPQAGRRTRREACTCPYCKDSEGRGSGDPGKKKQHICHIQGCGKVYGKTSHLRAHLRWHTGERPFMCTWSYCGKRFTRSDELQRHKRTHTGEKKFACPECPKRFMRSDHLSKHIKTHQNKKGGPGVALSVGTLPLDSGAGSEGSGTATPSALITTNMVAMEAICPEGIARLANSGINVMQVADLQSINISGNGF
X-box-binding protein 1 (Homo sapiens), sequence (P17861 whole entry, looked up, the tested form may be a part): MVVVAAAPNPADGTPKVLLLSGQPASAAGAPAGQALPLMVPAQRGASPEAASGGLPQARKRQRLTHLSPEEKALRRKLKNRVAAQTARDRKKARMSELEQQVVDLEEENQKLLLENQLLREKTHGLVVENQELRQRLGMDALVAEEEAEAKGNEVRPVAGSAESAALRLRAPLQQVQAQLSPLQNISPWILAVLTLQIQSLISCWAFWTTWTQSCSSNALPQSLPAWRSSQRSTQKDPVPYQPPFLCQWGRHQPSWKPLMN
Signal transducer and activator of transcription 3 (Homo sapiens), sequence (P40763 whole entry, looked up): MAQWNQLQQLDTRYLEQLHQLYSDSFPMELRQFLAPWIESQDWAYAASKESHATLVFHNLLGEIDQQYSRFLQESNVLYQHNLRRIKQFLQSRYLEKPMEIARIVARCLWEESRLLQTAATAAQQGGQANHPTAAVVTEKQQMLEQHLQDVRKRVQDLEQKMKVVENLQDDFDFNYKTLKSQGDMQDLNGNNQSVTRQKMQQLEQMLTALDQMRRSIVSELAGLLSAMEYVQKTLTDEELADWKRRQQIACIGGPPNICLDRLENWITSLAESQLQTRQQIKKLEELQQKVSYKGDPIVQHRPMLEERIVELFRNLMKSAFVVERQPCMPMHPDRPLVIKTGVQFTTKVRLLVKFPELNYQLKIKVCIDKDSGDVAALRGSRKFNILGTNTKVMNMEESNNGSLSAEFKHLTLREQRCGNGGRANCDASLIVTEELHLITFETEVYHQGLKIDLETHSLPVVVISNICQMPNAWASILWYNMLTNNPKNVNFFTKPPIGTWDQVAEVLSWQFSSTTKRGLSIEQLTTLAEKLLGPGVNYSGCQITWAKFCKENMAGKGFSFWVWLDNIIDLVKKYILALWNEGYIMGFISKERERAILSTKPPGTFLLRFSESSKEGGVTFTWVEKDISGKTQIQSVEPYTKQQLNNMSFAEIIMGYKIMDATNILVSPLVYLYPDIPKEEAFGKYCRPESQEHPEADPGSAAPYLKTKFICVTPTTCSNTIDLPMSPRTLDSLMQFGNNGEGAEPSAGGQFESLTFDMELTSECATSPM
Estrogen receptor (Homo sapiens), sequence (P03372 whole entry, looked up, the tested form may be a part): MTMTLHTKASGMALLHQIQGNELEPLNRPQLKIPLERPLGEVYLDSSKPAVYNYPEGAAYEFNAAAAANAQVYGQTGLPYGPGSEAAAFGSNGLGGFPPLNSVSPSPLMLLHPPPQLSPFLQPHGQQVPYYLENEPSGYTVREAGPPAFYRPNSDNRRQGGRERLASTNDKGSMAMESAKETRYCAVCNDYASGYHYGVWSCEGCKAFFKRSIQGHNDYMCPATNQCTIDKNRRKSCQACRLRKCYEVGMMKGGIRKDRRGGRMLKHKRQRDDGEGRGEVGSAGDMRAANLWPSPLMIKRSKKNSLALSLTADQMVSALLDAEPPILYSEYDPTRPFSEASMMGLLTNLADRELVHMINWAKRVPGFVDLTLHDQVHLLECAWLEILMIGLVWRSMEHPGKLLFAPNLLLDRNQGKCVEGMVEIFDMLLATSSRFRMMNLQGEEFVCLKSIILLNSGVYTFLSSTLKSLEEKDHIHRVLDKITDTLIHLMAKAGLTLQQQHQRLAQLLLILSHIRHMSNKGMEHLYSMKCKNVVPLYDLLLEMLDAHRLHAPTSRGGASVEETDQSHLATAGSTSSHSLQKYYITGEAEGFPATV
Nuclear receptor subfamily 1 group I member 3 (Homo sapiens), sequence (Q14994 whole entry, looked up, the tested form may be a part): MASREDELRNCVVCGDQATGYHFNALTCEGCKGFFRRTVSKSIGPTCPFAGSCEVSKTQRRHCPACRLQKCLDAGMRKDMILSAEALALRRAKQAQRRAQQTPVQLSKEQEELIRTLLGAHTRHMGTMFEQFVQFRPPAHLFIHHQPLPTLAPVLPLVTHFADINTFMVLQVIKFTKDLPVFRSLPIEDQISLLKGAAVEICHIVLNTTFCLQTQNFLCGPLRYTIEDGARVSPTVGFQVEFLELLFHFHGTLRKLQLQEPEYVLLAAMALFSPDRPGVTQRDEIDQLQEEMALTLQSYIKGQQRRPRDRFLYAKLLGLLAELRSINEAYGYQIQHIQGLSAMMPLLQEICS
Paired box protein Pax-6 (Homo sapiens), sequence (P26367 whole entry, looked up): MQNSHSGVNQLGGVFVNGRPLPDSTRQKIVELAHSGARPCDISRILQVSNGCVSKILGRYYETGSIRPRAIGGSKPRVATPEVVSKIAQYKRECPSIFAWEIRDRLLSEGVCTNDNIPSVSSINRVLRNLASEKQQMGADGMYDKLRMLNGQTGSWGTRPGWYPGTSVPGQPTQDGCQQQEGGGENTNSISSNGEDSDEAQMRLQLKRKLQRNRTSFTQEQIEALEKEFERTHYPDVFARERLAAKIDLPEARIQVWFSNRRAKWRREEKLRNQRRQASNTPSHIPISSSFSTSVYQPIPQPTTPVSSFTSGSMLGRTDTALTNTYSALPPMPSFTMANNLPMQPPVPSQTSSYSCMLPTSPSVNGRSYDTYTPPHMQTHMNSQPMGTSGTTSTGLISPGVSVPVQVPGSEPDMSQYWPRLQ

In the case of `CC1=CC2C3C=CC(C3)C2C1C` (centres undefined), the result in assay [1], in assay [3], in [4], in assay [5], in assay [6] and in assay [7] was inactive. In addition, the compound was called inactive in assay [8], in assay [9], in assay [10], in assay [11], in assay [13] and in [14]. The call in assay [15] was inactive. Further, the AC50 (as a rule, the concentration at which the activity in the assay is half-maximal) in [2] was 1.59 µM (active); in assay [12], 1.81 µM (active).
Consider `CC(=O)c1ccccc1N`, for which the outcome in assay [1], in assay [2], in assay [3], in [4], in assay [5] and in assay [6] was inactive. For the same compound, the result in [7], in [8], in [9], in assay [10], in [11] and in assay [12] was inactive. Besides, the call in assay [15] and in assay [16] was inactive.
`O=C=Nc1cccc2c(N=C=O)cccc12`: the result in assay [17], in [3], in assay [4], in assay [5], in assay [6] and in assay [7] was inactive. Further, the outcome in assay [8], in assay [18], in assay [9], in assay [10], in assay [11] and in assay [12] was inactive. Moreover, the compound was called inactive in assay [19], in assay [14], in assay [15], in assay [20] and in [16]. For the same compound, the AC50 in [2] is 1.82 µM (active).
For `CCOC(C=C(C)CCC=C(C)C)OCC`, the outcome in assay [1], in [3], in [5], in [6], in [7] and in [8] was inactive. The result in assay [18], in assay [10], in assay [11], in assay [13], in [14] and in [15] was inactive. In addition, the compound was called inactive in assay [20] and in assay [16]. Further, the figures for the AC50 in assay [2], in assay [4] and in [12] were 31.2 µM (active), 38.3 µM (active) and 49.7 µM (active), respectively.
